RE007 growth inh = qHTS Assay for Inhibitors of the HIV-1 protein Vpr | hit rate 0.21% among 360,000 | Potency, µM (series often up to 92.2 µM), for inactives: top-dose activity change, negative = less growth, actives largely listed as inhibitors | S. pombe RE007 Vpr strain, BacTiter-Glo ATP luminescence, 24 h | AID 651644, 2012; active = well fitted falling curve with a large enough effect; inconclusive = small, poorly fitted or top-dose-only effect; inactive = no such curve, though single readings can be large or run the other way; also: nearly all actives have a fitted effect of over 50% in size
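Fission yeast strain RE007, carrying one chromosomally integrated HIV-1 vpr copy, was seeded at OD 0.01 in PMG+AL medium with 23 nL pinned compound. After 24 h at 30 °C and 99% humidity, viability was read by BacTiter-Glo luminescence.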
Lassa entry inh = qHTS for Inhibitors of binding or entry into cells for Lassa Virus; hit rate 1.2% among 300,000; Lassa virus pseudotype entry inhibition, cell reporter; Potency, µM (titrated, usually from 37.9 µM), for inactives: top-dose activity change, negative = inhibition, usual class: inhibitors; AID 540256, 2011; calls by dose curve; tested in HEK293 cells; also: nearly all actives have a fitted effect of over 50% in size
FMDV inh = High Throughput Screening for Foot and Mouth Disease Virus Antivirals. Potency, µM (titrated, usually from 57.9 µM), without a hit: at the top dose activity change, negative = inhibition, usual class: inhibitors. hit rate 1.2% among 410,000. FMDV antiviral cell-based qHTS; calls by dose curve; tested in HEK293T cells; also: read-out not given here; nearly all actives have a fitted effect of over 45% in size
HCV inhibitor = qHTS Assay for Inhibitors of Hepatitis C Virus (HCV). Huh7.5.1 HCVcc-Cre infection, luciferase reporter, 44 h. Potency, µM (highest dose often 41.8 µM), for the others: at the highest dose activity change, negative = inhibition, most hits filed as inhibitors. hit rate 3.4% among 340,000
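Cells (1,000/well) were plated 4 h before compound, then infected with HCVcc-Cre virus (~0.5 moi). After 44 h further culture, infection was read as luciferase luminescence following a 15 min substrate incubation at room temperature.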
Sm TGR block = qHTS Assay for the Inhibitors of Schistosoma Mansoni Peroxiredoxins | Schistosoma mansoni thioredoxin glutathione reductase (TGR), Q962Y6 | purified TGR, DTNB reduction, TNB absorbance 405 nm | Potency, µM (top dose mostly 114 µM), for inactives: top-dose activity change, negative = inhibition, most hits filed as inhibitors | hit rate 3% among 360,000 | AID 485364, 2010; also: nearly all actives have a fitted effect of over 60% in size
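Kinetic colorimetric format: TGR-catalysed, NADPH-driven DTNB reduction monitored via TNB absorbance. Enzyme dispensed at 20 nM; compound exposure 15 min at room temperature before reaction start.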
Marburg entry inh = qHTS for inhibitors of binding or entry into cells for Marburg Virus. Potency, µM (titrated, usually from 37.8 µM), for inactives: top-dose activity change, negative = inhibition, hits mostly inhibitors. hit rate 1.8% among 300,000. Marburg virus pseudotyped entry inhibition, cell reporter. AID 540276, 2011; calls by dose curve; tested in HEK293 cells
* = called active by the depositor; ? = inconclusive; · = no result given; [ ] = remark or other dose. Only some compounds are listed: those with a hit (about 7.2% of all), similar ones and a draw of the others. Unless noted, calls follow the shape of the dose curve; as a rule, active = well fitted curve in the direction sought with a large enough effect; inconclusive = small, poorly fitted or top-dose-only effect, or another doubt; inactive = no such curve, though single readings can be large; an effect the other way counts as inactive or inconclusive. % is scaled to controls: 0 for no effect and ±100 for the full control effect; potency is read from the fitted curve at half-maximal effect.

SMILES	RE007 growth inh	Lassa entry inh	FMDV inh	HCV inhibitor	Sm TGR block	Marburg entry inh
O=C(c1ccc(Cl)cc1)N1CCCCC(Sc2nnc(-c3ccc4c(c3)OCO4)o2)C1=O (configuration not stated)	11%	?	10µM*	-2%	-7%	?
COc1ccc(Cl)cc1NC(=O)CN(C)S(=O)(=O)c1ccc2c(c1)CCCN2C(C)=O	·	-16%[46.1 µM]	?	·	-1%	·
COC(=O)CC1=CO[C@@H](O)[C@@H]2C(CO)=CC[C@@H]12	·	·	·	·	·	16%[14.2 µM]
CC[Se]CC[C@@H](N)C(=O)O	·	·	·	·	·	-8%
CCOc1cc(/C=C2/C(=O)ON=C2C)ccc1O	-3%	·	-23%	7%	-15%	·
CCN1CCN(c2cc(C)c3cc(NC(=S)N4CCCC(C)C4)ccc3n2)CC1 (configuration not stated)	-8%	?	-18%	?	3%	7.9µM*
CCC(=NCC1CCCO1)c1c(O)n(Cc2ccccc2)c(=O)[nH]c1=O (configuration not stated)	4%	1.6µM*	?	14%	-10%	13%
CCn1cnc2cc(NCc3ccc(N(C)C)cc3)ccc21	-2%	?	-11%	?	8.9µM*	?
CCCCN1C=CC(=C2C(=O)c3ccccc3C2=O)C=C1	?	?	10µM*	-10%	0%	?
Cc1ccc(S(=O)(=O)N2CCOCC2)cc1C(=O)Nc1ccncc1	-4%	·	-9%	6%	-8%	·
CCN(CC)C(=O)Cn1cc(SCC(=O)Nc2ccccc2F)c2ccccc21	·	?	-20%	·	7%	·
COc1cc(C(c2nnnn2C(C)(C)C)N2CCN(c3nc4ccccc4s3)CC2)ccc1O (configuration not stated)	-10%	0%	-21%	11%	0.35µM*	14%[46.1 µM]
Brc1ccc(-c2ccc(/C=N/Nc3nc(N4CCOCC4)nc(N4CCOCC4)n3)o2)cc1	0%	-12%[46.1 µM]	?	?	-16%	4µM*
O=C(c1cc(F)ccc1F)C1CCCN(Cc2cccn2-c2ccccn2)C1 (configuration not stated)	-15%	·	18%	6%	-14%	·
O=C(Nc1ccccc1)Nc1ccccc1Br	-22%	?	41%	-9%	-2%	-22%
CCOc1cc(/C=N\O)cc(Cl)c1OCC	-23%	0%	-13%	?	?	1%
CCOc1ccc(-c2cc(C(=O)NCCCn3ccnc3)c3cc(Br)ccc3n2)cc1	-4%	?	?	10µM*	-12%	?
CCc1ccc(Nc2nc3c(S(=O)(=O)c4cccc(Cl)c4)nnn3c3ccsc23)cc1	·	4%[46.1 µM]	23%	·	7%	·
Cc1ccc(CNC(=O)CS(=O)(=O)Cc2nc(-c3ccccc3F)oc2C)cc1	15%	·	-16%	-3%	-42%	·
Cc1ccccc1CN1C(=O)c2ccccc2S(=O)c2ccc(C(=O)NCc3ccc(Cl)cc3)cc21 (configuration not stated)	·	-19%[46.1 µM]	-7%	·	6%	·
CCCOc1ccc2nc(NC(=O)OC)[nH]c2c1	·	-28%	9%	5%[8.37 µM]	-7%	?
COc1ccc(C(C)=O)cc1COc1cccnc1[N+](=O)[O-]	2%	-16%	-17%	?	?	?
COC(=O)N1CCC2(CCN(C(=O)Nc3cccc(F)c3)CC2)CC1	·	·	20%	·	·	·
CCN(CC)CCNC(=O)CSc1c2c(nc3cc(Cl)ccc13)CCCC2	-4%	·	?	10µM*	3%	·
O=C(OCc1cccs1)c1ccccc1NS(=O)(=O)c1ccc2c(c1)OCCO2	21%	-25%	16%	8.9µM*	0%	?
SMILES	RE007 growth inh	Lassa entry inh	FMDV inh	HCV inhibitor	Sm TGR block	Marburg entry inh
COc1ccccc1-c1cc(C(F)(F)F)nc(S(=O)(=O)CCCC(=O)Nc2cc(OC)c(OC)c(OC)c2)n1	·	?	19%	·	?	?
COc1ccc(Cl)cc1NC(=O)c1cc(C)no1	1%	5%[46.1 µM]	-1%	10µM*	12%	5%[46.1 µM]
COc1ccccc1NC(=O)c1c(C)cc(C)nc1SCC(=O)Nc1ccc(C)c(C)c1	·	-22%[46.1 µM]	-4%	·	6%	7.9µM*
CCN(CCCNC(=O)Cn1ncc2c(=O)oc3ccccc3c21)c1cccc(C)c1	-5%	·	?	13µM*	-3%	4%
Cn1c(=O)c(-c2cc(F)cc(F)c2)nc2cnc(Nc3ccccc3)nc21	·	·	-1%	·	·	·
CS(=O)(=O)N1N=C(c2cccs2)CC1c1ccco1 (configuration not stated)	-10%	?	27%	10%	7.9µM*	?
CCn1nnc2cc(C(=O)NCCc3ccccc3F)ccc21	-6%	1.1µM*	-17%	19%	4%	6.3µM*
O=C(CCl)Nc1cccc(S(=O)(=O)N2CCCCCC2)c1	·	7.9µM*	25µM*	?	11µM*	?
COCCCn1cnc2c(c1=O)c1nc3ccccc3nc1n2-c1ccc(C)cc1	-3%	-14%	0%	-14%	-7%	?
C#CCNC(=O)C1=C[C@@H](c2ccc(C(F)(F)F)cc2)C[C@@H](OCCCCO)O1	7%	·	0%	-29%[8.37 µM]	22µM*	·
CCN(CC)S(=O)(=O)c1ccc(C)c(N=C=S)c1	26%	?	-3%	-14%	40µM*	?
CN(C)CC/C=C1/c2ccccc2Sc2ccc(Cl)cc21	-9%[18.4 µM]	·	?	14µM*	-6%	·
O=C(COC(=O)c1ccc(S(=O)(=O)NCc2ccco2)cc1)NCCC1=CCCCC1	-11%	0%	-13%	3%	45µM*	0%
CC(Oc1ccccc1)C(=O)Nc1ccc(C(=O)OCc2cc(=O)n3ccsc3n2)cc1 (configuration not stated)	·	?	25µM*	·	-4%	·
CCC(C)NC(=O)c1nc2c(nnn2Cc2ccccc2Cl)c(=O)[nH]1 (configuration not stated)	-4%	2%	12%	-16%	-3%	0%[46.1 µM]
CS(=O)(=O)N(Cc1ccc(Cl)cc1)c1ccc(C(=O)N2CCN(c3ccccc3)CC2)cc1	6%	-23%	?	5%	-1%	?
Cc1occc1C(=O)NCCN1Cc2ccccc2OC(c2ccccc2F)C1 (configuration not stated)	·	·	4%	·	·	·
CON(C)C(=O)c1nnc2c3ccccc3n(S(=O)(=O)c3ccc(C)cc3)c2n1	·	·	·	·	·	16%[14.2 µM]
COc1ccc(-c2nc3cnc(N4CCN(C)CC4)nc3n(Cc3cccs3)c2=O)cc1	·	·	5%	·	·	·
